Laboratory results as given in ChEMBL document CHEMBL3988442, “University of Dundee, Small-Polar-MMV Screening Library” (2021).
For some of these results: Potency and affinity values are given separately.

How the values were obtained:
Design in all cases: scale not given: direction of the effect not stated beside the values
[1] = biological target: Protein translocase subunit SecA (Escherichia coli (strain K12)) (UniProt P10408); assay: Assay to Identify E. coli SecA ATPase Inhibitors; assay type: functional; conditions: 30 µM
[2] = biological target: T1, Ubiquitin-activating enzyme e1, putative (Leishmania donovani (strain BPK282A1)) (UniProt E9BSI1); assay: Leishmania donovani Ubiquitin Activating Enzyme (LdE1); assay type: functional; conditions: 30 µM
T1 sequence (whole entry): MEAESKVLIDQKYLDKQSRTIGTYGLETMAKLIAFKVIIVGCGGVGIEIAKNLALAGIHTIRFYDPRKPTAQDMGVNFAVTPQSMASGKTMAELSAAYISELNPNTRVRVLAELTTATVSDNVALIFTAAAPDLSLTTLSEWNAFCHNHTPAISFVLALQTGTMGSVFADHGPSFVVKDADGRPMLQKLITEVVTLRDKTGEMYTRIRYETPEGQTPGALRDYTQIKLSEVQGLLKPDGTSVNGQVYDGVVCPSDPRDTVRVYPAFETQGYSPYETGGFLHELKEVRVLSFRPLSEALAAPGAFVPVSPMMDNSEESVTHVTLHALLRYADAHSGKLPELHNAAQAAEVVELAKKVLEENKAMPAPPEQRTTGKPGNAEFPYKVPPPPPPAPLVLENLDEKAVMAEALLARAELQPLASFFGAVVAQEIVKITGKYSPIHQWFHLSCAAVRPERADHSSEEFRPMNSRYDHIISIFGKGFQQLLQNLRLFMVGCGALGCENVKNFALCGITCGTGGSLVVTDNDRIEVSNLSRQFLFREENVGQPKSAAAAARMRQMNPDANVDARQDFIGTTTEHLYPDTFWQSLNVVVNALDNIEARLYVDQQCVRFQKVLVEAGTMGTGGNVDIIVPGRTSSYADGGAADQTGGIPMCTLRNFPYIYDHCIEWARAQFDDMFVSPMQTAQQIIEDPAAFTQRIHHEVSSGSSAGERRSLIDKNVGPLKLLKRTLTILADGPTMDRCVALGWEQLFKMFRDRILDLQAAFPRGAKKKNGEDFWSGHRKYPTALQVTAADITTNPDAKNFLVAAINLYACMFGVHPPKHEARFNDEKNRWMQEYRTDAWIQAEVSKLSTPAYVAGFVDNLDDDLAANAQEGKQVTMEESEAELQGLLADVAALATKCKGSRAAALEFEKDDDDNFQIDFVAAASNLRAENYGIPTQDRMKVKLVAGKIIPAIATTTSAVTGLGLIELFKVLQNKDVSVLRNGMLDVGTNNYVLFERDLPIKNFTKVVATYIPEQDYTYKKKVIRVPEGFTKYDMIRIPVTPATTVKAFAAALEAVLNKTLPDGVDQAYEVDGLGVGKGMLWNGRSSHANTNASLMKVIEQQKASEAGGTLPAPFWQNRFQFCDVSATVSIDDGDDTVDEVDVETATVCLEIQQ

[3] = biological target: AMP-activated protein kinase, AMPK (Homo sapiens) (UniProt P54646+O43741+P54619+Q9UGJ0+Q9Y478+Q13131+Q9UGI9); assay: AMP-dependent Kinase enzyme assay. An in vitro enzyme assay that detects ADP turnover that is directly proportional to AMPK activity. This uses naive AMPK that is activated during the assay with MK-8722; assay type: functional; conditions: 30 µM
[4] = biological target: Sialic acid-binding Ig-like lectin 9 (Homo sapiens) (UniProt Q9Y336); assay: Hs-Siglec9 ALPHAscreen SOP 20170721; conditions: 10 µM
Trypanosoma cruzi = assay: Trypanosoma cruzi phosphomannomutase and mannose-1-phosphate guanylyltransferase assay; assay type: functional; conditions: 10 µM
[5] = biological target: T2, Arginase-2, mitochondrial (Homo sapiens) (UniProt P78540); assay: in vitro enzyme assay to detect the production of urea directly proportional to the activity of Arginase II; assay type: functional; conditions: 33.3 µM; note: in the data most compounds retested in dose-response had high values
T2 sequence (whole entry): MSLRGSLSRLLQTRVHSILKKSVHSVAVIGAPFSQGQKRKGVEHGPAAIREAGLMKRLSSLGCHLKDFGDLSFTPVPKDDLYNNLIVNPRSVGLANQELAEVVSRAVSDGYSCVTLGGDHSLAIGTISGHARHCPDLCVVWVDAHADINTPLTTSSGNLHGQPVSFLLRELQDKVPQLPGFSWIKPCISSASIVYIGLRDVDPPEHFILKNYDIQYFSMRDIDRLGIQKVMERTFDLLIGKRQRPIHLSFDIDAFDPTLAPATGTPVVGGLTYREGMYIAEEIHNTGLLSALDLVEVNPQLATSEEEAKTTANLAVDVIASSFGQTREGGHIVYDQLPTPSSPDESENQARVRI

[6] = biological target: T3, Proteasome subunit beta (Trypanosoma cruzi) (UniProt O96673); assay: Trypanosoma cruzi proteasome chymotrypsin-like activity (TcProtChymo) assay.; note: in the data most compounds retested in dose-response had high values; assay type: functional; conditions: 9.37 µM
T3 sequence (whole entry): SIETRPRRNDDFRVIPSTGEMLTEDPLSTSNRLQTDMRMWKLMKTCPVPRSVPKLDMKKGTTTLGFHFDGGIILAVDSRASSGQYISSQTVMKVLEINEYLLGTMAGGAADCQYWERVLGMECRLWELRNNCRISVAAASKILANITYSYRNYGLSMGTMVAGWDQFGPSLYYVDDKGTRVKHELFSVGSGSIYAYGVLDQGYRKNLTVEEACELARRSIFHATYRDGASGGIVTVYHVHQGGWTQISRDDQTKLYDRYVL

Homo sapiens = species: Homo sapiens; assay: To identify inhibition of the IFN signalling (Jak-Stat) pathway via expression of an eGFP reporter gene under the control of an IFN-stimulated response element (ISRE) containing MxA promoter.; assay type: functional; conditions: 30 µM
[7] = biological target: T4, Tyrosyl-tRNA synthetase, putative (Trypanosoma cruzi (strain CL Brener)) (UniProt Q4DSP6); assay: Trypanosoma cruzi tyrosyl tRNA synthetase (TcYRS) _High Tyrosine SOP; assay type: functional; conditions: 30 µM; note: in the data most compounds retested in dose-response had high values
T4 sequence (whole entry): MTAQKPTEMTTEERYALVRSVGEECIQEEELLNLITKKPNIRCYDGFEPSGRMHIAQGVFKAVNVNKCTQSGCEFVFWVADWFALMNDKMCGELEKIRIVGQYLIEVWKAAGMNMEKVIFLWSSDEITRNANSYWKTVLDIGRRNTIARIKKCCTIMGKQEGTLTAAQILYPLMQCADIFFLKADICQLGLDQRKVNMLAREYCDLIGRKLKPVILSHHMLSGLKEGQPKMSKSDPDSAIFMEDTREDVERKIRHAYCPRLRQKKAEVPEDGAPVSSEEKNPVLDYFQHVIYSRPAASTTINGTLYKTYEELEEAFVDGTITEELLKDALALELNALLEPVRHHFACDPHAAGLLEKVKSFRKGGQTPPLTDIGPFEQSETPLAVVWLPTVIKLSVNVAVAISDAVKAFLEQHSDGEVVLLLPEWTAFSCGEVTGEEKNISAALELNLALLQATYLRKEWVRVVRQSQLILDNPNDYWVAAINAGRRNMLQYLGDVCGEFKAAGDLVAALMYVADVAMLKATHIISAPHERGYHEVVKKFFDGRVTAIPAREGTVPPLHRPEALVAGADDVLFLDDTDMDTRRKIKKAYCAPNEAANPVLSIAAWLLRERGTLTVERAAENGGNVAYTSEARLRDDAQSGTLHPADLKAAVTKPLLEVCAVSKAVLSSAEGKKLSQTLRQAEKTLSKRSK

[8] = biological target: T4, Tyrosyl-tRNA synthetase, putative (Trypanosoma cruzi (strain CL Brener)); assay: Trypanosoma cruzi tyrosyl tRNA synthetase (TcYRS) SOP; assay type: functional; conditions: 30 µM
[9] = biological target: Chromo domain-containing protein 1 (Saccharomyces cerevisiae (strain ATCC 204508 / S288c) (Baker's yeast)) (UniProt P32657); assay: ScCHD-1 Enzyme Inhibition Assay; assay type: functional; conditions: 30 µM; note: in the data most compounds retested in dose-response had high values
Chain of Chromo domain-containing protein 1 (Saccharomyces cerevisiae (strain ATCC 204508 / S288c) (Baker's yeast)) (P32657 whole entry, the tested form may be a part): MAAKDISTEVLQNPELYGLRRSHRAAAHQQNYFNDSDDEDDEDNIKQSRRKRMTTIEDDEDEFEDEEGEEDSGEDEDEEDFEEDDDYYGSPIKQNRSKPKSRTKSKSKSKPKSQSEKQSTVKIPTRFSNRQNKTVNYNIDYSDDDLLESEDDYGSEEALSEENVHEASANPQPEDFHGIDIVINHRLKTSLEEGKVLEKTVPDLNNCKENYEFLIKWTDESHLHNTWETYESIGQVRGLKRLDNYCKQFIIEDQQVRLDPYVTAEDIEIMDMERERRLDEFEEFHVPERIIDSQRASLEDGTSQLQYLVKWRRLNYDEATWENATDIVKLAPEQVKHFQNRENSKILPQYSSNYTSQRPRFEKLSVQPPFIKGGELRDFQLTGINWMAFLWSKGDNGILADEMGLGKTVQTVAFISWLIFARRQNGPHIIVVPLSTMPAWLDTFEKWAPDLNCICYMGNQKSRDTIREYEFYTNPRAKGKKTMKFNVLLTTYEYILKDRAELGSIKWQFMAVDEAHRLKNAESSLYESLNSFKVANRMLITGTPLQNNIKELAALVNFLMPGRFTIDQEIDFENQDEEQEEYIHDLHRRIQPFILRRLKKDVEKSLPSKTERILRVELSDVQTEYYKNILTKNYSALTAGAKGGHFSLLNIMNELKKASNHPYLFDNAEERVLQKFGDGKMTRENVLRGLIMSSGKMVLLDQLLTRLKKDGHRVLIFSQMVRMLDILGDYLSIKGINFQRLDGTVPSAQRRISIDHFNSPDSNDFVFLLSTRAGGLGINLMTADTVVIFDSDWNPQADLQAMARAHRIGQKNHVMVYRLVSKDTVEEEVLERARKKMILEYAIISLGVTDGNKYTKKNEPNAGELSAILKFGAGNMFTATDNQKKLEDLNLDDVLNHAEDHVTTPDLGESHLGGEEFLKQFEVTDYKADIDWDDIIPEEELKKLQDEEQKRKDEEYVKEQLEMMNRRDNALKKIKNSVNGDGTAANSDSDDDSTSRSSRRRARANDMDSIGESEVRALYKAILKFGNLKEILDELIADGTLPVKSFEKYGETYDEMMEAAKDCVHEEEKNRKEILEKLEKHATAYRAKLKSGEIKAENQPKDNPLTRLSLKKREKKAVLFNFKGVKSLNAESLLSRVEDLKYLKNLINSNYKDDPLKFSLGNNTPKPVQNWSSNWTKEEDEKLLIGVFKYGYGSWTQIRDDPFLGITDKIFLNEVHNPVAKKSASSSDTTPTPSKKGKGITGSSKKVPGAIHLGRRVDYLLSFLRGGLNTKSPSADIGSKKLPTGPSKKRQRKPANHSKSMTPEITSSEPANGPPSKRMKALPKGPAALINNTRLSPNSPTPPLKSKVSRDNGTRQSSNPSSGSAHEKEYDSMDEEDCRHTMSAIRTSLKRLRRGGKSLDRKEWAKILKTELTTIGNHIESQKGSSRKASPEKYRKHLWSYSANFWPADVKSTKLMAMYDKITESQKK

Chain of Sialic acid-binding Ig-like lectin 9 (Homo sapiens) (Q9Y336 whole entry): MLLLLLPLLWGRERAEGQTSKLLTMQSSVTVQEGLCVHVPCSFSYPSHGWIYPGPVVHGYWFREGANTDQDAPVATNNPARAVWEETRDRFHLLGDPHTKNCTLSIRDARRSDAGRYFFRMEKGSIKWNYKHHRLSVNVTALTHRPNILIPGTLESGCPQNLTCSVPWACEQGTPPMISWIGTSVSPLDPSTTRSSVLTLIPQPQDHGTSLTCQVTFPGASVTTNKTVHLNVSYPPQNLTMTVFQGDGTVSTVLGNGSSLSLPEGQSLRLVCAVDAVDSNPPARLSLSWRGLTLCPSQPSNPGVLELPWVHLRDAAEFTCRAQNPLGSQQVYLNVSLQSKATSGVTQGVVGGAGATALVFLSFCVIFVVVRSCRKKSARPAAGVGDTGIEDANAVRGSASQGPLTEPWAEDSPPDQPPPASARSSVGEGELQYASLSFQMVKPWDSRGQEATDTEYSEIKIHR
Chain of Protein translocase subunit SecA (Escherichia coli (strain K12)) (P10408 whole entry): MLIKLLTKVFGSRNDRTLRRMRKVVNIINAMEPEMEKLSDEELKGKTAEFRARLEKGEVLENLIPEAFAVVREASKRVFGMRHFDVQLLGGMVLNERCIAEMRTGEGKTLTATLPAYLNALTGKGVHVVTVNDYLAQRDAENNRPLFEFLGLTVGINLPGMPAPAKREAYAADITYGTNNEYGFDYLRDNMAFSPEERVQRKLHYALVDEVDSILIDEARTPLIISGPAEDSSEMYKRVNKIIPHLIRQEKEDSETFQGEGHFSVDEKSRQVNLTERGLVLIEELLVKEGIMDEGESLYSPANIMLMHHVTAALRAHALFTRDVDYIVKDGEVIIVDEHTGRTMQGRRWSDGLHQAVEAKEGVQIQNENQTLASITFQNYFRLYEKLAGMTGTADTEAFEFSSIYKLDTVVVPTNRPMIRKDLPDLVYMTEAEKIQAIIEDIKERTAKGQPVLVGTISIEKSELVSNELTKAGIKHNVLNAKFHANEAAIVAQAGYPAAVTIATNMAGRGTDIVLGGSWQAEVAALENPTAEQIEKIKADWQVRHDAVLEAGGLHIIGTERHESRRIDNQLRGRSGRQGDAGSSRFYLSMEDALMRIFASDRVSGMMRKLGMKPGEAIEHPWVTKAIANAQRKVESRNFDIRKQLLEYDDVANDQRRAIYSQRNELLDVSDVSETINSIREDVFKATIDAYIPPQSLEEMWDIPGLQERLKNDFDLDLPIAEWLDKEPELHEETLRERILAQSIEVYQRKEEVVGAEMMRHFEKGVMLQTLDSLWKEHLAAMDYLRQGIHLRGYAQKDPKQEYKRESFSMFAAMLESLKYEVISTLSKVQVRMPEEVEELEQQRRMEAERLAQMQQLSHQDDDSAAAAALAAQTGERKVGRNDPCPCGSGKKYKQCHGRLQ

SMILES	Percent Effect [1]	Percent Effect [2]	Percent Effect [3]	Percent Effect [4]	Percent Effect (Trypanosoma cruzi)	Percent Effect [5]	Percent Effect [6]	Percent Effect (Homo sapiens)	Percent Effect [7]	Percent Effect [8]	Percent Effect [9]
Cc1cc(N2CCCCCC2)n2nc(C)c(C)c2n1	-1.9%	4.17%	-3.08%	0.107%	12.2%	-0.883%	23.3%	3.63%	0%	12.8%	-7.26%
O=C1[C@@H]2CCN(Cc3ccoc3)C[C@@H]2OCCN1Cc1cccnc1	-4.73%	13.3%	6.25%	5.81%	-2.76%	-0.699%	11.4%	-11.6%	4.25%	1.28%	1.76%
CCCNC(=O)c1cc2c(nc1O)CCC(C)C2 (stereo unspecified)	-3.98%	14.7%	2.01%	-2.15%	5.5%	-13.9%	9.06%	-2.51%	6.35%	10.3%	-8.5%
CN1CCCC1CNC(=O)c1nnn(-c2ccc(F)cc2)c1C1CC1 (stereo unspecified)	-5.49%	0%	1.3%	3.88%	-5.86%	0%	8.2%	10.9%	4.95%	3.66%	-4.68%
CC(C)S(=O)(=O)NCC1CCCN(C(=O)c2cccnc2)C1 (stereo unspecified)	-1.12%	11%	-1.03%	-2.93%	-3.53%	0.455%	21.3%	15%	3.23%	10%	-3.28%
CSCC(CCO)NC(=O)Nc1cc(C)ccc1C (stereo unspecified)	-3.37%	2.74%	0.417%	-7.14%	-7.83%	4.09%	15.3%	5.34%	1.07%	5%	-3.27%
CCN1CCN(C2CCN(Cc3cc(C)on3)CC2)C1=O	-6.77%	5.06%	1.9%	-3.3%	8.21%	-3.04%	7.94%	1.37%	3.45%	8.86%	-13.6%
CCCC1(CO)CCCN(c2ncccc2F)C1 (stereo unspecified)	-0.789%	5.41%	-4.77%	3.77%	-1.16%	-2.38%	14.8%	10.4%	5.82%	12.2%	-3.22%
CC(C)COCC(NC(=O)c1cccnc1)c1ccco1 (stereo unspecified)	-5.15%	10.8%	-37.5%	3.03%	0.0943%	-4.01%	-0.54%	16.3%	9.36%	11.1%	-5.14%
Cc1cn2c(n1)CCC(NC(=O)CCn1ccnn1)C2 (stereo unspecified)	-3.55%	5.26%	-3.01%	-3.07%	-3.08%	3.24%	5.33%	-2.68%	2.46%	6.17%	3%
CCc1nc2n(n1)CC(NCC(=O)Nc1nccs1)CC2 (stereo unspecified)	-2.54%	-2.53%	-11.6%	-5.43%	-5.95%	-1.9%	-0.737%	15.1%	2.46%	-8.86%	-2.63%
